Reference: PubChem BioAssay
Values without a mark were called inactive. For some assays here: Results with a measured potency or affinity are listed apart. The source made the active and inactive calls. Unless noted, no rule for the calls is given here.

Key:
[1] = antimalarial activity against Dd2 strain (AID 2302;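 active = growth inhibition above 50% at the single 2 µM test dose, taken to imply half-maximal potency below 2 µM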;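 also: 0% = DMSO untreated growth and 100% = chloroquine plus artemisinin killed control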); conditions: P. falciparum Dd2 in RBCs, LDH growth readout, 72 h; at 2 µM; active compounds read high
[2] = human hepatoma cell viability loss – ATP luminescence, cytotoxicity control for P. falciparum antimalarial project, primary screen (AID 2303;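 active = inhibition above 50%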;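 also: 0% = DMSO wells and 100% = digitonin-killed cells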); conditions: HepG2 viability, 24-48 h, at 10 µM, active compounds read high
[3] = target: L-lactate dehydrogenase (Plasmodium falciparum (isolate CDC / Honduras)) (UniProt Q27743); test: PfLDH activity inhibition – cell lysate, 3D7 strain, counter-screen for P. falciparum growth inhibition project (AID 2304);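 also: 0% = vehicle and 100% = reference inhibitor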; conditions: P. falciparum 3D7 crude extract, LDH APAD/NBT absorbance; at 2 µM; active compounds read high
Sequence of L-lactate dehydrogenase (Plasmodium falciparum (isolate CDC / Honduras)) (Q27743 whole entry, looked up): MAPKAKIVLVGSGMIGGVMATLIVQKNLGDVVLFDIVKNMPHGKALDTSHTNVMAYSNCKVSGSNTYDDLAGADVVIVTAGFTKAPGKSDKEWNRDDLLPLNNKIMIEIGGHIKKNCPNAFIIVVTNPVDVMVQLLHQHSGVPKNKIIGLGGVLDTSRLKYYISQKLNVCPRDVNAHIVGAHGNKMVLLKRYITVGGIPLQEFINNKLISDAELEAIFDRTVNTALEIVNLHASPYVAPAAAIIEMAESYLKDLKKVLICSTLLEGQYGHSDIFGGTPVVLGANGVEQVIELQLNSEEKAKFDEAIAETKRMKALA

[4] = inhibition of 3D7 malaria parasite growth – strain 3D7 (AID 2306);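 also: 0% = DMSO wells and 100% = chloroquine plus artemisinin control wells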; conditions: P. falciparum 3D7 erythrocytic growth, LDH absorbance, 72 h; at 2 µM; active compounds read high
[5] = target: Calcium-dependent protein kinase 1 (Plasmodium falciparum (isolate 3D7)) (UniProt P62344); test: PfCDPK1 kinase inhibitors, biochemical, TCAMS library (AID 1159585; cut-off not given, nearly all actives have IC50 up to about 0.98 µM;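 also: inhibitors leave more ATP so luminescence rises with inhibition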); conditions: recombinant PfCDPK1, Kinase-Glo ATP depletion luminescence
Sequence of Calcium-dependent protein kinase 1 (Plasmodium falciparum (isolate 3D7)) (P62344 whole entry, looked up): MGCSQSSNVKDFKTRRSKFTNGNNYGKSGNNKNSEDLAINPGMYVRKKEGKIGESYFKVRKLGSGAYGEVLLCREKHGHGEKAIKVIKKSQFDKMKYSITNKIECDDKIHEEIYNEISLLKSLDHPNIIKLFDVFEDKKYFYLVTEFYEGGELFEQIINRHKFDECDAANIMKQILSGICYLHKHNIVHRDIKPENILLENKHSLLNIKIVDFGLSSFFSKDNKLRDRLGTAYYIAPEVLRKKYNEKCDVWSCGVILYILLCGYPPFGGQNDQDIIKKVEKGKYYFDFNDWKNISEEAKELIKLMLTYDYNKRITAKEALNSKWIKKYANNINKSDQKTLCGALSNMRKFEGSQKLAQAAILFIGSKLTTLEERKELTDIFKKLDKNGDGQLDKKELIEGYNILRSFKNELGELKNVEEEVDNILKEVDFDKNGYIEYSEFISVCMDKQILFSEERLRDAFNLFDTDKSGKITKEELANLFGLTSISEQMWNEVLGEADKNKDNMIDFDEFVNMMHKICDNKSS

[6] = target: Plasmodium falciparum protein kinase 6 (PK6, PF3D7_1337100) (UniProt Q8IDW1); test: PfPK6 kinase inhibitors, biochemical, TCAMS library (AID 1159586); conditions: recombinant PfPK6, Kinase-Glo ATP depletion luminescence
Sequence of Plasmodium falciparum protein kinase 6 (PK6, PF3D7_1337100) (Q8IDW1 1-305): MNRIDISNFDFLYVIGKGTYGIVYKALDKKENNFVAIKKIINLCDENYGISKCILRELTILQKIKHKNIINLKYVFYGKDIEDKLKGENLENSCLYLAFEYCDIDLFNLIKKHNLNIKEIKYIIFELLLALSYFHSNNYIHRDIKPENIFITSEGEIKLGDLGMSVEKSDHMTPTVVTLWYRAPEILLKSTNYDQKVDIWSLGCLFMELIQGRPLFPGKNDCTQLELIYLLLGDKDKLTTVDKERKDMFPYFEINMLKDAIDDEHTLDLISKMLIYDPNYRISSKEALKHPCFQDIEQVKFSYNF

[7] = target: Protein kinase 7 (PK7), Plasmodium falciparum 3D7 (PF3D7_0213400) (UniProt Q7YTF7); test: inhibition of Plasmodium PK7 catalytic activity – biochemical, TCAMS antimalarial set, Kinase-Glo luminescence (AID 1159587); conditions: recombinant PfPK7, Kinase-Glo ATP depletion luminescence
Sequence of Protein kinase 7 (PK7), Plasmodium falciparum 3D7 (PF3D7_0213400) (Q7YTF7 1-343): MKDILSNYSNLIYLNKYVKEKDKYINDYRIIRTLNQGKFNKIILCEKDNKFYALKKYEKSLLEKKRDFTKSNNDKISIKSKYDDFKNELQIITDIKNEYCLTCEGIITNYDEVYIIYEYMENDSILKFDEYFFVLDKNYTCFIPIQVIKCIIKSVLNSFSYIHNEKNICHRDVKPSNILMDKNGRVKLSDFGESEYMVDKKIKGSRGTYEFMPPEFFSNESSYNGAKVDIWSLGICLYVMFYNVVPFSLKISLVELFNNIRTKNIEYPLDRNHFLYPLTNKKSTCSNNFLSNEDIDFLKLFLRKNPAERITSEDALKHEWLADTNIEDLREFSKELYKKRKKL

[8] = target: Calcium-dependent protein kinase 4 (Plasmodium falciparum (isolate 3D7)) (UniProt Q8IBS5); test: PfCDPK4 kinase inhibitors, biochemical, TCAMS library (AID 1159588; cut-off not given, nearly all actives have IC50 up to about 0.91 µM); conditions: recombinant PfCDPK4, Kinase-Glo ATP depletion luminescence
Sequence of Calcium-dependent protein kinase 4 (Plasmodium falciparum (isolate 3D7)) (Q8IBS5 whole entry, looked up): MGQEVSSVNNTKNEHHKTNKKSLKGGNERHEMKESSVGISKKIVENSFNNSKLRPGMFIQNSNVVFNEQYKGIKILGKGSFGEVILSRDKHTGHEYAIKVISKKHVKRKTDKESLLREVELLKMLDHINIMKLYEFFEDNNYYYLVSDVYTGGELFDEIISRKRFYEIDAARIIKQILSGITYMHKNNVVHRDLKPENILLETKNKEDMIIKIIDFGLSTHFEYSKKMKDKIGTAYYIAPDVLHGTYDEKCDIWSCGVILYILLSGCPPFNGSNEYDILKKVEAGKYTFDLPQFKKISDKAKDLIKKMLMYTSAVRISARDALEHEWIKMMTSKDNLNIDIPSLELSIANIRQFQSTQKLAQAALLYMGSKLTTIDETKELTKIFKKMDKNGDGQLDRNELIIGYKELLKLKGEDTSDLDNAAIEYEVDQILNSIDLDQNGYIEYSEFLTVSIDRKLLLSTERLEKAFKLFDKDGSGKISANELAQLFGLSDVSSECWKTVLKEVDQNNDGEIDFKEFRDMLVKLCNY

Row | Structure (SMILES) | growth inhibition [1] | inhibition [2] | inhibition [3] | growth inhibition [4] | outcome [5] | outcome [6] | outcome [7] | outcome [8]
1 | CC(C)(C)NCc1cc(Nc2ccnc3cc(Cl)ccc23)ccc1F | 100% (active) | 21% | 6% | 101% (active) | inactive | inactive | inactive | inactive
2 | COc1cccc(-c2cnc(N)c(-c3nc4cc(Cl)c(F)cc4[nH]3)c2)c1 | 26% | 37% | 6% | 100% (active) | inactive | inactive | inactive | inactive
3 | Cc1cc(NCCC(=O)NCCOc2ccccc2)nc(NCCc2ccc(F)cc2)n1 | 4% | 14% | 2% | 97% (active) | inactive | inactive | inactive | inactive
4 | Cc1cccc(C)c1CNc1ccnc2cc(Br)ccc12 | 99% (active) | 24% | -3% | 95% (active) | inactive | inactive | inactive | inactive
5 | COc1cc(F)c2ncc(Cl)c([C@H](O)CN3CCC(NCc4ccc5c(n4)NC(=O)CO5)CC3)c2c1 | 99% (active) | 14% | -1% | 99% (active) | inactive | inactive | inactive | inactive
6 | Cc1[nH]c(C)c(-c2ccc(Oc3cccc(Cl)c3)cc2)c(=O)c1Cl | 97% (active) | 40% | -3% | 99% (active) | inactive | inactive | inactive | inactive
7 | O=C(/C=C/c1ccc(Cl)cc1)NCCCCCN1CCC(C(=O)Nc2cccc(Cl)c2)CC1 | -6% | 22% | -8% | 97% (active) | inactive | inactive | inactive | inactive
8 | CCNc1cc(C)nc(Nc2ccc(NS(=O)(=O)c3cc(OC)ccc3OC)cc2)n1 | 36% | 56% (active) | -1% | 100% (active) | inactive | inactive | inactive | inactive
9 | Cc1ccccc1Nc1nc(Nc2ccccc2)c2ccccc2n1 | 21% | 19% | -8% | 103% (active) | inactive | inactive | inactive | inactive
10 | CCCC(C)Nc1nc(C)cc(N[C@@H](Cc2ccccc2)C(=O)NCc2cccc(F)c2)n1 (stereo not given in full) | 75% (active) | 9% | -2% | 100% (active) | inactive | inactive | inactive | inactive
11 | COc1ccc(O)cc1/C=N/Nc1ccnc2cc(Cl)ccc12 | 92% (active) | -5% | 3% | 103% (active) | inactive | inactive | inactive | inactive
12 | O=C1C(=Cc2cc(Cc3ccccc3)ccc2O)SC(=S)N1Cc1ccccc1 | 53% (active) | 16% | -2% | 98% (active) | inactive | inactive | inactive | inactive
13 | CC(C)(C)c1ccc2oc(=O)n(C3CCN(C(=O)c4ccc([N+](=O)[O-])o4)CC3)c2c1 | 87% (active) | -8% | -2% | 94% (active) | inactive | inactive | inactive | inactive
14 | N#Cc1ccc2c(c1)CCN(CCC1CCC(NC(=O)/C=C/c3cccc4cc[nH]c34)CC1)CC2 (stereo not given) | 29% | 22% | -3% | 89% (active) | inactive | inactive | inactive | inactive
15 | Cc1ccc(Nc2nc(NN=Cc3cccc(O)c3)nc(Nc3ccc([N+](=O)[O-])cc3)n2)cc1C | 69% (active) | -2% | 5% | 101% (active) | inactive | inactive | inactive | inactive
16 | c1ccc(CN2CCC(NCc3cccc(-c4cncc5ccccc45)c3)CC2)cc1 | 11% | 29% | 3% | 92% (active) | inactive | inactive | inactive | inactive
17 | Cc1cc(N2CCCN(CC3CCCCC3)CC2)nc(Nc2ccc(Br)cc2)n1 | 54% (active) | 24% | -1% | 95% (active) | inactive | inactive | inactive | inactive
18 | O=c1cc(NCCCNCc2cccc(I)c2)[nH]c2ccccc12 | 9% | 10% | -1% | 90% (active) | inactive | inactive | inactive | inactive
19 | COc1nc2c(CCN3CCC(NCc4ccc5c(c4)NC(=O)CO5)CC3)c(Cl)cnc2cc1F | 21% | 15% | 6% | 99% (active) | inactive | inactive | inactive | inactive
20 | COc1ccc2nc(/C=C/c3cccc4ccc(C)nc34)[nH]c2c1 | 77% (active) | 25% | -1% | 98% (active) | inactive | inactive | inactive | inactive

Row | Structure (SMILES) | growth inhibition [1] | inhibition [2] | inhibition [3] | growth inhibition [4] | outcome [5] | outcome [6] | outcome [7] | outcome [8]
21 | COc1ccc(-c2nc(NC(=O)CS(=O)(=O)c3ccc(OC)cc3)sc2C)cc1 | 89% (active) | 6% | -2% | 95% (active) | inactive | inactive | inactive | inactive
22 | OCC1CCN(Cc2ccc(-c3cccc(-c4nc5ccc(C(F)(F)F)cc5[nH]4)c3)cc2)CC1 | 73% (active) | 19% | -4% | 99% (active) | inactive | inactive | inactive | inactive
23 | O=c1cc(-c2cccc(C(F)(F)F)c2)nc(Nc2ccc(Cl)c(Cl)c2)[nH]1 | 97% (active) | 57% (active) | -2% | 97% (active) | inactive | inactive | inactive | inactive
24 | Cc1cccc2[nH]c(-c3cccc(-c4ccc(NC(=O)NCc5ccccc5)cc4)c3)nc12 | 47% | 35% | -2% | 101% (active) | inactive | inactive | inactive | inactive
25 | O=C(NCCCCCN1CCC(c2c[nH]c3ccccc23)CC1)c1ccc(Cl)c(Cl)c1 | 10% | 48% | -2% | 85% (active) | inactive | inactive | inactive | inactive
26 | COc1ccc(O)c(C(=O)c2cc(C(=O)NCCc3ccccc3)c(=O)n(CCc3ccccc3)c2)c1 | 18% | 11% | -2% | 97% (active) | inactive | inactive | inactive | inactive
27 | Cc1cc(CN2CC[C@H](NC(=O)c3ccc(Cl)c(Cl)c3)C2)ccc1OCCCN(C)C | 35% | 41% | 0% | 99% (active) | inactive | inactive | inactive | inactive
28 | CC1CCCN(C(=O)c2cc(-c3ccccn3)nc3c(Cl)cccc23)C1 (stereo not given) | 9% | 2% | -5% | 86% (active) | inactive | inactive | inactive | inactive
29 | NCCCCc1c(-c2ccc(Cl)c(Cl)c2)[nH]c2ccc(Cl)cc12 | 20% | 33% | -9% | 97% (active) | inactive | inactive | inactive | inactive
30 | CC[C@H]1CN(Cc2ccco2)CC[C@H]1CCCc1ccnc2ccc(O)cc12 | 14% | 31% | -1% | 93% (active) | inactive | inactive | inactive | inactive
31 | CC(Oc1c(C2CCN(CCCCNC(=O)c3ccc(-c4ccc(Cl)cc4)cc3)CC2)ccc2c1CCCC2)C(N)=O (stereo not given) | 16% | 100% (active) | 3% | 99% (active) | inactive | inactive | inactive | inactive
32 | N#Cc1ccc(NC(=NC2CCN(Cc3ccccc3)CC2)Nc2ccccc2Cl)c(O)c1 | 97% (active) | 31% | 0% | 101% (active) | inactive | inactive | inactive | inactive
33 | OC(CNc1ccnc(Nc2ccc(Cl)cc2)n1)c1cccc(C(F)(F)F)c1 (stereo not given) | 84% (active) | 9% | 4% | 101% (active) | inactive | inactive | inactive | inactive
34 | O=C(Nc1cccc(OC2CCN(Cc3ccc(F)cc3)CC2)c1)c1ccc(C(F)(F)F)cc1 | 6% | 28% | 3% | 94% (active) | inactive | inactive | inactive | inactive
35 | COc1ccc(-c2ccc(NC(=O)c3cccs3)cc2)cc1CN1CCCN(C)CC1 | 30% | 31% | 4% | 100% (active) | inactive | inactive | inactive | inactive
36 | CCCc1cnc2nc(N)nc(N)c2c1C | 3% | 68% (active) | -3% | 93% (active) | inactive | inactive | inactive | inactive
37 | Cc1cc(Nc2ccc(C)c(C)c2)n2nc(C)nc2n1 | 45% | 10% | -5% | 95% (active) | inactive | inactive | inactive | inactive
38 | CN(C)c1ccc(-c2csc(C(=O)NC3CCCCN(Cc4ccc(C(C)(C)C)cc4)C3)c2)cc1 (stereo not given) | 55% (active) | 17% | 4% | 84% (active) | inactive | inactive | inactive | inactive
39 | CC(C)CCn1c(Sc2ccc(C#N)c([N+](=O)[O-])c2)nnc1-c1ccc(Cl)cc1 | 39% | 25% | -1% | 90% (active) | inactive | inactive | inactive | inactive
40 | CCOC(=O)c1ccc(NC(=O)Nc2cccc(-c3ccc(-c4nc5ccc(F)cc5[nH]4)cc3)c2)cc1 | 97% (active) | 40% | 1% | 101% (active) | inactive | inactive | inactive | inactive
